The values below come from ChEMBL document CHEMBL3988442, “University of Dundee, Small-Polar-MMV Screening Library” (2021).

For some of these results: Entries with a potency or affinity are not part of this list.

What all share (set-up): scale not given: direction of the effect not stated beside the values
The target in experiment [1] is Protein translocase subunit SecA (Escherichia coli (strain K12)) (UniProt P10408). In words: Assay to Identify E. coli SecA ATPase Inhibitors. The following applies: 30 µM. The experiment is classed as functional.
The target in experiment [2] is T1, Ubiquitin-activating enzyme e1, putative (Leishmania donovani (strain BPK282A1)) (UniProt E9BSI1).
T1 sequence (whole entry): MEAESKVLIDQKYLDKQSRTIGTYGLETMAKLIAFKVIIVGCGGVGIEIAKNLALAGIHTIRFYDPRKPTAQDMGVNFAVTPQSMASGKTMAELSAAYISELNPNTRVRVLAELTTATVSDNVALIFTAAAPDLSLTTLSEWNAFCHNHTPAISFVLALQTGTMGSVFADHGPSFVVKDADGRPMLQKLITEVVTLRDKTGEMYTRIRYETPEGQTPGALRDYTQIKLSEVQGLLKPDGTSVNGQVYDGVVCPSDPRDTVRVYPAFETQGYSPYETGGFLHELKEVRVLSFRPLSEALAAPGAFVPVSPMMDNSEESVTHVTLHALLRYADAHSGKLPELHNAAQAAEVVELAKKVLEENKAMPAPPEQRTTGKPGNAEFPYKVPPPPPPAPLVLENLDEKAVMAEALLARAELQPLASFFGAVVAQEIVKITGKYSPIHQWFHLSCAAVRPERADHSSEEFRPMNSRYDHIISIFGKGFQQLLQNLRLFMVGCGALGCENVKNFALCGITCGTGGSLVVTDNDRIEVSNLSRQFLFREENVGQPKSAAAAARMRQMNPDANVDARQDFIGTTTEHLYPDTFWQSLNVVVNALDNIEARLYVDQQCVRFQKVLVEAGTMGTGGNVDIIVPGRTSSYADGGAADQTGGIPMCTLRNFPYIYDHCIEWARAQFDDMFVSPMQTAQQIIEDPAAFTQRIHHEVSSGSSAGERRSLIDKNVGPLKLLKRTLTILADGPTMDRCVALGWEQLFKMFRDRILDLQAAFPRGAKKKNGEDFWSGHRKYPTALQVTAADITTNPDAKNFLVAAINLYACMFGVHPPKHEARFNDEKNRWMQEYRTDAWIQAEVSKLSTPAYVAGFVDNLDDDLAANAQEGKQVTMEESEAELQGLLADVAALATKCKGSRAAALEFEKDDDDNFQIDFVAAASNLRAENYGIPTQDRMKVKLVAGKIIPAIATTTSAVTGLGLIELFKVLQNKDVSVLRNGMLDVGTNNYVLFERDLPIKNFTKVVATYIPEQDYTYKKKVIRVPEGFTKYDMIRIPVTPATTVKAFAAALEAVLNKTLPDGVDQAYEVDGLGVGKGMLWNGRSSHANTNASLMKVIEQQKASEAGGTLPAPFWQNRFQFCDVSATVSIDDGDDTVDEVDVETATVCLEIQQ
In words: Leishmania donovani Ubiquitin Activating Enzyme (LdE1). Format: functional. The settings on record: 30 µM.

The target of experiment [3] is AMP-activated protein kinase, AMPK (Homo sapiens) (UniProt P54646+O43741+P54619+Q9UGJ0+Q9Y478+Q13131+Q9UGI9). In words: AMP-dependent Kinase enzyme assay. An in vitro enzyme assay that detects ADP turnover that is directly proportional to AMPK activity. This uses naive AMPK that is activated during the assay with MK-8722. The experiment is classed as functional. The settings on record: 30 µM.

Experiment [4] has as its target Sialic acid-binding Ig-like lectin 9 (Homo sapiens) (UniProt Q9Y336). In words: Hs-Siglec9 ALPHAscreen SOP 20170721. The settings on record: 10 µM. On the technique in general: Bead proximity is the source of the signal in Alpha formats.
The subject of a further experiment is Trypanosoma cruzi. In words: Trypanosoma cruzi phosphomannomutase and mannose-1-phosphate guanylyltransferase assay. The settings on record: 10 µM. Format: functional.
Experiment [5] deals with T2, Arginase-2, mitochondrial (Homo sapiens) (UniProt P78540).
T2 sequence (whole entry): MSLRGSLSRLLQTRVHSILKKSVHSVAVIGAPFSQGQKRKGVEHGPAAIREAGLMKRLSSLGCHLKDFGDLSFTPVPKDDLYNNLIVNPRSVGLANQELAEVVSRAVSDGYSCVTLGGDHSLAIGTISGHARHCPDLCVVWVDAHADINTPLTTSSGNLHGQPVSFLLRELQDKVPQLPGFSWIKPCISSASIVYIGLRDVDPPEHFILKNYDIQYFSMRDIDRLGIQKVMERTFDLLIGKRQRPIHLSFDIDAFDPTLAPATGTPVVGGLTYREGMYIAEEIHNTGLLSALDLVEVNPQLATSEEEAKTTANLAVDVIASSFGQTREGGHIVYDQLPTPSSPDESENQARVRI
In words: in vitro enzyme assay to detect the production of urea directly proportional to the activity of Arginase II. Note: in the data most compounds retested in dose-response had high values. The following applies: 33.3 µM. The experiment is classed as functional.

Experiment [6] concerns the target T3, Proteasome subunit beta (Trypanosoma cruzi) (UniProt O96673).
T3 sequence (whole entry): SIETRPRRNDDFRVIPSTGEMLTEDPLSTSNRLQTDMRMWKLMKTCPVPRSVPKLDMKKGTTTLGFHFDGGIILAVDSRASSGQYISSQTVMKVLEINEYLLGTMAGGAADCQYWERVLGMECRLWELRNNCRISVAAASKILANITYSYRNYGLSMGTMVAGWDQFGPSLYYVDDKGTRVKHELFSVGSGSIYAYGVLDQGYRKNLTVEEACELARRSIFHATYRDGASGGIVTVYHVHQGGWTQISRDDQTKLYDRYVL
In words: Trypanosoma cruzi proteasome chymotrypsin-like activity (TcProtChymo) assay. Note: in the data most compounds retested in dose-response had high values. Format: functional. The following applies: 9.37 µM.

For a further experiment, the species on record is Homo sapiens. In words: To identify inhibition of the IFN signalling (Jak-Stat) pathway via expression of an eGFP reporter gene under the control of an IFN-stimulated response element (ISRE) containing MxA promoter. Format: functional. The settings on record: 30 µM. A general note: Reporter assays use an easily measured gene product as a stand-in for the process of interest.

Experiment [7] concerns the target T4, Tyrosyl-tRNA synthetase, putative (Trypanosoma cruzi (strain CL Brener)) (UniProt Q4DSP6).
T4 sequence (whole entry): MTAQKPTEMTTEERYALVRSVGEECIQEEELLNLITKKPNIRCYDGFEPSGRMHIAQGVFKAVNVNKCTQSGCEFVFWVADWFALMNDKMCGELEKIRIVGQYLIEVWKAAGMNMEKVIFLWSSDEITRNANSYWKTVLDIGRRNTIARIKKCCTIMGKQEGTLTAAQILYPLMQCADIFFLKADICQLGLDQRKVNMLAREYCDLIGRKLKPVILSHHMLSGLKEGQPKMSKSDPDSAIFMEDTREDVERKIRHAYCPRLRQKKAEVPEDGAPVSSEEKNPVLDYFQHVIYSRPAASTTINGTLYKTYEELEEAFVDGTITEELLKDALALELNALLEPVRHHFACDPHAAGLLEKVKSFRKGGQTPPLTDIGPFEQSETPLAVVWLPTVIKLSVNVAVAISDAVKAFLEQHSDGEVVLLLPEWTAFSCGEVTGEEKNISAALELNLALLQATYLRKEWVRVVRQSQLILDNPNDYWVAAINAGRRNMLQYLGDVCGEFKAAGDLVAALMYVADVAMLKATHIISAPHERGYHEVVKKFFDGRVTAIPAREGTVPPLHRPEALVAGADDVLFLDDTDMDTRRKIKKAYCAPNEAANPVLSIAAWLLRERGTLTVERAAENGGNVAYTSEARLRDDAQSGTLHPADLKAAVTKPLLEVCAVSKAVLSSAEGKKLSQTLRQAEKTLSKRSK
In words: Trypanosoma cruzi tyrosyl tRNA synthetase (TcYRS) _High Tyrosine SOP. Note: in the data most compounds retested in dose-response had high values. The experiment is classed as functional. The settings on record: 30 µM.

Experiment [8] deals with T4, Tyrosyl-tRNA synthetase, putative (Trypanosoma cruzi (strain CL Brener)). In words: Trypanosoma cruzi tyrosyl tRNA synthetase (TcYRS) SOP. Format: functional. The following applies: 30 µM.
The target of experiment [9] is Chromo domain-containing protein 1 (Saccharomyces cerevisiae (strain ATCC 204508 / S288c) (Baker's yeast)) (UniProt P32657). In words: ScCHD-1 Enzyme Inhibition Assay. Note: in the data most compounds retested in dose-response had high values. The following applies: 30 µM. The experiment is classed as functional.
Chromo domain-containing protein 1 (Saccharomyces cerevisiae (strain ATCC 204508 / S288c) (Baker's yeast)), sequence (P32657 whole entry, the tested form may be a part): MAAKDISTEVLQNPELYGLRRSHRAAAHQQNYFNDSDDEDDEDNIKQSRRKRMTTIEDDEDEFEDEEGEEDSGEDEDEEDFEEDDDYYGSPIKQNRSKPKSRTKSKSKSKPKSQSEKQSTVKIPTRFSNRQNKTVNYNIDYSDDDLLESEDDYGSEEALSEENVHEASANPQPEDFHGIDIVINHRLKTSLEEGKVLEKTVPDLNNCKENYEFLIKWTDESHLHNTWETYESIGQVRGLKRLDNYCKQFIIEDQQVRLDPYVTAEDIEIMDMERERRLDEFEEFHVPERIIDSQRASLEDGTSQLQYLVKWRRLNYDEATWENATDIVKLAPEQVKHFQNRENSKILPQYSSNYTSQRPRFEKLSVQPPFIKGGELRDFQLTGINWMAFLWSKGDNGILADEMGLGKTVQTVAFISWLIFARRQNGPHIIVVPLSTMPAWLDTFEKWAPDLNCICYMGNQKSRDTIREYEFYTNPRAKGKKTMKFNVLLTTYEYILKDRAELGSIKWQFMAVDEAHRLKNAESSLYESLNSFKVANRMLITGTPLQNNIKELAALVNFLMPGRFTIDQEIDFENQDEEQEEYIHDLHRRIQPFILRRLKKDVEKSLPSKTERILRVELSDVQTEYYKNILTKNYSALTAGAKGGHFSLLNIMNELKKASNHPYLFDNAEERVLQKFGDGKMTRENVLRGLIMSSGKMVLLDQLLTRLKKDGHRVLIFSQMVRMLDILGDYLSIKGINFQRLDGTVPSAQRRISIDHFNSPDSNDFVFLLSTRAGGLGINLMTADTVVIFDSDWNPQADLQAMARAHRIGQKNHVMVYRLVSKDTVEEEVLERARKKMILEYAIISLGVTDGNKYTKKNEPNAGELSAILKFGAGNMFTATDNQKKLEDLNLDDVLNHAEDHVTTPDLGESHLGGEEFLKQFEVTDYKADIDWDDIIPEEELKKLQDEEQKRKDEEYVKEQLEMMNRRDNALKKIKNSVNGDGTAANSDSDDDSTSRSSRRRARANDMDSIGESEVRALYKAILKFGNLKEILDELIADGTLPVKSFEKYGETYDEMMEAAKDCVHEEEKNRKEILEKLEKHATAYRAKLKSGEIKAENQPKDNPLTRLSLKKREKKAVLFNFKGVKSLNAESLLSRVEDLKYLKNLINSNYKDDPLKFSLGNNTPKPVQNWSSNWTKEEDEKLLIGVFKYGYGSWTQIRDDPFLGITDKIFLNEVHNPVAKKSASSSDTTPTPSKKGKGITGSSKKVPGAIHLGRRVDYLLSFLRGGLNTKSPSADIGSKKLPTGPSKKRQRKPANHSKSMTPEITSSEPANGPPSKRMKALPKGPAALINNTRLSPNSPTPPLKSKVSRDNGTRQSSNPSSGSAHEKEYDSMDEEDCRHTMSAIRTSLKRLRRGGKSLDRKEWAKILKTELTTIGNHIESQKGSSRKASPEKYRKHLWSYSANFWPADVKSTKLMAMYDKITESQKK

Sialic acid-binding Ig-like lectin 9 (Homo sapiens), sequence (Q9Y336 whole entry): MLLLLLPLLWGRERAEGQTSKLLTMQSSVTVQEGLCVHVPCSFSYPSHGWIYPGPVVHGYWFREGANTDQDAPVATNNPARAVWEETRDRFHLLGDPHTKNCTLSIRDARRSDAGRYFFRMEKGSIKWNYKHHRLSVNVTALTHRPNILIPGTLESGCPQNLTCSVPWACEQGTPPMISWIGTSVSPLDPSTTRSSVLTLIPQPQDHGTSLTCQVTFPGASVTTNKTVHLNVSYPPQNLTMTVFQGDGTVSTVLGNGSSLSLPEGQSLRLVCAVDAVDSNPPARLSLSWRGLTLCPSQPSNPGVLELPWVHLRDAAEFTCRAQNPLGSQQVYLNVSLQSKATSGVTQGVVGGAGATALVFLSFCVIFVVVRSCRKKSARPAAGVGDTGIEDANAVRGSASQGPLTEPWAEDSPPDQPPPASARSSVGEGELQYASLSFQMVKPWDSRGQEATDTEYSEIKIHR
Protein translocase subunit SecA (Escherichia coli (strain K12)), sequence (P10408 whole entry): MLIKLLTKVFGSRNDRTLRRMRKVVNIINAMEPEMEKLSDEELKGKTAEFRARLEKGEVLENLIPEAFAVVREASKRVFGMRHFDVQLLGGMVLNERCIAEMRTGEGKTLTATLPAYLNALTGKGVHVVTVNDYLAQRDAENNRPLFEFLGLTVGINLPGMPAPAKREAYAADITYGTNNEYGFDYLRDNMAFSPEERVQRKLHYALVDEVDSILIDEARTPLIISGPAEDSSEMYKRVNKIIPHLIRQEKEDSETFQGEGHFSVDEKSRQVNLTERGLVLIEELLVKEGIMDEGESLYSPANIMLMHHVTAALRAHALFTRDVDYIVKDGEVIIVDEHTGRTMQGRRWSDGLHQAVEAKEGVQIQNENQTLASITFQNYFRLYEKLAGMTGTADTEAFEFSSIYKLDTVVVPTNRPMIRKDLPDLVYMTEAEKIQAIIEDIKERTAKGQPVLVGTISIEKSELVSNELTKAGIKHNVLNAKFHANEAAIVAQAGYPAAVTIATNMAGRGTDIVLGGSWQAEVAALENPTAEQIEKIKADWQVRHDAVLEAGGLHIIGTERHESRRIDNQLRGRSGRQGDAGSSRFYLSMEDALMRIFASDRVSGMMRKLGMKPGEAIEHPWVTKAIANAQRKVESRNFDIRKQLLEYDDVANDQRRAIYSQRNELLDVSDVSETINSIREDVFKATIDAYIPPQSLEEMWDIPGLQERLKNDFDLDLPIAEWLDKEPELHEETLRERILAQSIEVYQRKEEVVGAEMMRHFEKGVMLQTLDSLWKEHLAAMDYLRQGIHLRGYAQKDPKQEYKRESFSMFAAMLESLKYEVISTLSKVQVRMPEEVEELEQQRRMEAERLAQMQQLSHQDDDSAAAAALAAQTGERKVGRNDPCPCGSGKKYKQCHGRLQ

On to `CN(CCN1CCOCC1)C(=O)CCCc1ccccc1`, for which the Percent Effect in experiment [1] was -3.72%; in [2], 0%; in [3], 3.21%; in [4] it was 3.74%; in the experiment with Trypanosoma cruzi it was 4.38%; in [5] it was -3.55%. The Percent Effect in experiment [6] is 13.9%; in the experiment listed under Homo sapiens, -19%; in experiment [7] it was 5.32%; in experiment [8], 5.2%; in experiment [9], 0.287%.

Consider `CS(=O)(=O)N1CCOC2(CCCN(c3cnccn3)C2)C1` (stereo unspecified), for which the Percent Effect in experiment [1] is -3.81%; in [2], 0%; in [3], -1.28%; in experiment [4] it was -4.89%; with Trypanosoma cruzi it was -2.83%; in experiment [5] it was 1.74%. Also, the Percent Effect in experiment [6] turned out to be 6.09%; in the experiment listed under Homo sapiens, 1.81%; in experiment [7], 1.07%; in experiment [8], 1.24%; in [9], 0.866%.

As for `CCOC(=O)c1c(NC(=O)CN2CCN(C(C)=O)CC2)sc2c1CCC2`, the Percent Effect was -3.66% in [1]; 7.89% in experiment [2]; 9.52% in experiment [3]; 4.99% in [4]; -0.0974% in the experiment on Trypanosoma cruzi; -1.18% in experiment [5]. Moreover, the Percent Effect is 7% in experiment [6]; -11.1% in the experiment filed under Homo sapiens; 4.25% in experiment [7]; 13% in [8]; -4.6% in [9].

Take `O=C(CSc1ccccc1Cl)NS(=O)(=O)c1ccc2c(c1)OCCO2`: the Percent Effect in experiment [1] was -4.83%; in [2], -21.1%; in [3] it was 27.8%; in experiment [4], 4.23%; in the experiment on Trypanosoma cruzi, 1.69%; in experiment [5], -1.15%. The Percent Effect in experiment [6] was 9.69%; in the experiment listed under Homo sapiens it was 4.4%; in [7] it was -15.2%; in experiment [8] it was -12.2%; in experiment [9], -10.3%.

For `CCN(Cc1ccc2c(c1)OCO2)C(=O)c1ccc(C)[nH]c1=O`, the Percent Effect was -4.38% in experiment [1]; 13.2% in experiment [2]; -8.05% in experiment [3]; -3.99% in [4]; 11.5% in the experiment on Trypanosoma cruzi; -1.92% in [5]. For the same compound, the Percent Effect was 11.9% in experiment [6]; 15.1% in the experiment listed under Homo sapiens; 10.3% in experiment [7]; 19.5% in [8]; -15.7% in experiment [9].

Turning to `Cc1nc(CN2CCOC(CNc3cccnn3)C2)cs1` (stereo unspecified), the Percent Effect in [1] is 0.542%; in [2], -8.11%; in [3] it was -13.4%; in experiment [4], 10.4%; with Trypanosoma cruzi, 3.87%; in [5], -2.81%. Besides, the Percent Effect in experiment [6] was 20.2%; in the experiment filed under Homo sapiens, 3.75%; in [7] it was 14.3%; in [8] it was 6.17%; in [9] it was -6.92%.

Consider `O=C(NCCN1CCOCC1)c1cc(-c2ccc3c(c2)CCO3)n[nH]1`, for which the Percent Effect in [1] is -4.45%; in [2], 9.33%; in [3] it was 3.38%; in [4], -3.18%; with Trypanosoma cruzi, 1.57%; in [5], -5.11%. The Percent Effect is 1.48% in experiment [6]; -12.9% in the experiment listed under Homo sapiens; 5.29% in [7]; 7.69% in [8]; -6.47% in [9].

On to `Cc1cnn(CC2CCCN2C(=O)CCc2ccsc2)c1` (stereo unspecified), for which the Percent Effect in experiment [1] was -4.66%; in [2] it was 7.79%; in experiment [3] it was 3.01%; in [4], 4.3%; with Trypanosoma cruzi, 3.82%; in [5], 2.32%. The Percent Effect is 0.242% in experiment [6]; 15.8% in the experiment filed under Homo sapiens; 1.91% in [7]; 7.06% in experiment [8]; -15.5% in [9].

`CCC(C)(NCC(=O)Nc1ccccc1)c1nc(C)cs1` (stereo unspecified): the Percent Effect in experiment [1] was -2.41%; in experiment [2] it was 2.7%; in [3], -4.26%; in [4], 30.5%; in the experiment on Trypanosoma cruzi, 2.05%; in [5], 18.6%. The Percent Effect in experiment [6] is -0.772%; in the experiment filed under Homo sapiens it was -24.9%; in experiment [7] it was 1.07%; in experiment [8], 6.17%; in experiment [9], 2.11%.

On to `Cc1nc(CN2CCCC(N(C)Cc3nnsc3Cl)C2)no1` (stereo unspecified), for which the Percent Effect was -5.44% in experiment [1]; 5.2% in experiment [2]; 0.941% in [3]; -5.57% in [4]; 6.76% in the experiment with Trypanosoma cruzi; -5.26% in experiment [5]. In addition, the Percent Effect in experiment [6] is 2.99%; in the experiment filed under Homo sapiens, -2.55%; in [7] it was 5.71%; in [8], 7.06%; in [9] it was -13.5%.

As for `c1nc(N2CCCCC2Cn2cncn2)c2ccsc2n1` (stereo unspecified), the Percent Effect in experiment [1] is -6.19%; in [2] it was 16%; in experiment [3], -6.98%; in experiment [4], 35.1%; in the experiment with Trypanosoma cruzi it was 11.6%; in experiment [5], 25.5%. In addition, the Percent Effect in [6] was 9.59%; in the experiment filed under Homo sapiens, 16.8%; in experiment [7] it was 3.83%; in experiment [8], 13.6%; in experiment [9], -9.92%.
